The values that follow come from PubChem BioAssay AID504332 (National Center for Advancing Translational Sciences (NCATS), 2011).

Screen size: about 350,000 compounds; about 31,000 (8.9%) were called active. About 15% were inconclusive and are not listed. For the sample, actives were picked, then their nearest neighbours and some compounds at random. Some compounds were tested as several samples or in several runs, with calls that do not always agree. A number with no mark means an inactive call. Calls come from the whole dose curve; as a rule, active = well fitted inhibition curve with a large enough effect; inconclusive = small, poorly fitted or top-dose-only effect; inactive = no such curve, though single readings can be large or run the other way.
% is set by controls: 0 for no effect and ±100 for the full control effect; potency is the fitted concentration of half-maximal effect.

Sequence of Histone-lysine N-methyltransferase EHMT2 (Homo sapiens) (Q96KQ7 913-1193 limits assumed): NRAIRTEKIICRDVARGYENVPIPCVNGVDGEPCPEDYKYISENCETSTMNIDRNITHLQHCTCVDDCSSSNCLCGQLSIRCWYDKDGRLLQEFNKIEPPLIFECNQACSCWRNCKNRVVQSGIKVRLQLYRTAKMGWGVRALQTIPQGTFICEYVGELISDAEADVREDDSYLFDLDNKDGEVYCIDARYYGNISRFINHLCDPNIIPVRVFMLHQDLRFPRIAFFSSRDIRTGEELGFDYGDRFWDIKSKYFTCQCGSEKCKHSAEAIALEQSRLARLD

The target in this experiment is Histone-lysine N-methyltransferase EHMT2 (Homo sapiens) (UniProt Q96KQ7). Briefly: qHTS Assay for Inhibitors of Histone Lysine Methyltransferase G9a. Note: nearly all actives have a fitted effect of over 75% in size. Particulars: G9a H3K9 monomethylation, AlphaScreen, 2 h; series mostly up to 59 µM; activity, negative = inhibition: at the top concentration. The method, boiled down:
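Methyltransferase reactions run at room temperature for 2 h (20 nM enzyme, 500 nM biotin-H3K9 peptide, 20 uM SAM) after a 15 min compound preincubation; product detected by AlphaScreen beads and anti-H3K9me1 antibody.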
On to `CCc1nn(CC(=O)N2CCN(c3cccc(C(F)(F)F)c3)CC2)c(=O)c2cc3occc3n12`, for which the “activity, negative = inhibition” value was 2.68%. Regarding `CCCn1c(=S)[nH]c2ccc(C(F)(F)F)cc21`, the Potency is 11.2 µM (active).

Regarding `O=C(CNCc1cccs1)Nc1cc(S(=O)(=O)N2CCCC2)ccc1Cl`, the “activity, negative = inhibition” value is -123%. On the same count and under the same terms, as for `CCOc1ccccc1N1CCN(C(=S)Nc2ccc(S(N)(=O)=O)cc2)CC1`, the figure is 4.71%; as for `COc1ccc(S(=O)(=O)N2CCN(C(C)C(=O)Nc3ccc(C(C)C)cc3)CC2)cc1` (centres undefined), -8.74%.

With `O=C1CC[C@H](O)CCN1[C@H](CSc1ccc(Br)cc1)Cc1ccccc1`, the activity, negative = inhibition was 11.1% [at 2.33 µM]. The same measure, in the same setting: as for `CCOc1ccc(NC(=O)C2CC(=O)N=C(N)S2)cc1` (centres undefined), the figure is -39.6%; as for `Cc1ccc(C)c(OCCC(=O)OCC(=O)c2ccc3c(c2)NC(=O)CO3)c1`, 6.89% [at 12.7 µM]; as for `C=CCNC(=O)COc1coc(CN2CCN(Cc3ccccc3)CC2)cc1=O`, 18.3% [at 0.501 µM]. On the same count and under the same terms, the value for `Cc1ccc(C(=O)C(C)OC(=O)Cc2n[nH]c(=O)c3ccccc23)cc1C` (centres undefined) was 13.1% [at 2.33 µM]; that for `CCOc1ccc(NC(=O)CN(C)C(=O)COc2cccc(CC)c2)cc1OCC` was -17.2% [at 0.501 µM]. On to `O=C1CC(c2cccc(Cl)c2)CC(O)=C1C=Nc1ccccc1` (centres undefined), for which the “activity, negative = inhibition” value was 19.3%.

Consider `COc1ccc(Cn2c(=S)[nH]c3cc(C(=O)NCCCN4CCOCC4)ccc3c2=O)cc1`, for which the Potency was 10 µM (active).

For the compound `CCN(CC)S(=O)(=O)c1nnc(NC(=O)COc2ccccc2Cl)s1`, the Potency was 2.82 µM (active). As for `O=C(c1ccc2c(c1)N(Cc1ccccc1)C(=O)c1ccccc1S2(=O)=O)N1CCCC1`, the “activity, negative = inhibition” value is -26.6%. The same measure, in the same setting: the value for `O=C(Nc1ccc2ccccc2c1)/C(=C\c1ccc2c(c1)OCO2)NC(=O)c1ccco1` was -19.2%; that for `O=Cc1c(Nc2ccccc2Cl)nc2ccccn2c1=O` was 5.69% [at 0.501 µM]. On to `c1coc(-c2nc3nc4ccccc4n3nc2-c2ccco2)c1`, for which the Potency was 10 µM (active).

Regarding `Nc1c(C(=O)O)cnn1-c1ccccc1`, the activity, negative = inhibition was -17.4% [at 102 µM].

With `N/C(=N\OC(=O)c1ccc2c(c1)OCO2)c1ccc(Br)cc1`, the activity, negative = inhibition is -36.4% [at 102 µM].

Turning to `Cc1ccc(/C([O-])=C(/C(=S)NCc2ccco2)[n+]2ccccc2)cc1[N+](=O)[O-]`, the Potency was 39.8 µM (active). Take `O=c1oc2ccccc2cc1-c1csc(Nc2ccc(O)cc2)n1`: the Potency is 12.6 µM (active). `N#Cc1c(-c2cccs2)nc(SCC(=O)c2ccc(Br)cc2)[nH]c1=O`: the Potency was 39.8 µM (active).

In the case of `Cc1ccc(OCCNC(=O)CN2C(=O)NC3(CCCC3)C2=O)cc1`, the activity, negative = inhibition is 19.1% [at 2.33 µM]. On the same count and under the same terms, as for `O=C(Nc1ccccc1[N+](=O)[O-])C1C(c2ccccc2)=C1c1ccccc1`, the figure is 24.3% [at 0.501 µM].

For `COc1ccc2[nH]cc(CCN3C(=O)c4ccc(C(=O)O)cc4C3=O)c2c1`, the activity, negative = inhibition is 8.52% [at 102 µM].

Regarding `O=C(Nc1ncccc1O)c1ccc(S(=O)(=O)N2CCCCCC2)cc1`, the “activity, negative = inhibition” value was 5.43% [at 102 µM]. Same read-out and setting: as for `CCNC(=O)c1cccc(NC(=O)C2CC(=O)N(CCc3ccccc3)C2)c1` (centres undefined), the figure is 8.14% [at 0.501 µM]; as for `COc1cc2c(cc1/C=C1/NC(=O)N(c3ccccc3)C1=O)OCO2`, 14.8%. For the compound `Cc1nc(-c2ccccc2)sc1-c1nnc(C2CC2)o1`, the activity, negative = inhibition is 103% [at 102 µM]. In the case of `C=CCN(CC=C)CCOc1ccccc1[N+](=O)[O-]`, the Potency was 17.8 µM (active). `O=C(COC(=O)c1ccccc1F)Nc1cc(S(=O)(=O)N2CCOCC2)ccc1N1CCCC1`: the Potency is 35.5 µM (active). In the case of `CCCc1nc2c(C)cc(-c3nc4ccccc4n3C)cc2n1Cc1ccc(-c2ccccc2C(=O)O)cc1`, the Potency was 4.47 µM (active) and the activity, negative = inhibition was -43.4% [at 2.33 µM]. With `COc1ccccc1CNC(=O)CCn1c(=O)c2ccccc2n(CC(=O)Nc2ccc(Br)cc2F)c1=O`, the “activity, negative = inhibition” value was -30.5%. Same read-out and setting: as for `O=C(Nc1nnc(SCc2c(Cl)cccc2Cl)s1)C1CCCO1` (centres undefined), the figure is 47.8% [at 12.7 µM]; as for `COc1ccc(CC(=O)N/N=C(\C)c2ccccn2)cc1`, -5.58%. Still for that read-out and setting: as for `Cc1ccc(N=C2SCCCN2C(=O)c2cccc(N3C(=O)CCC3=O)c2)cc1Cl`, the figure is 10.1% [at 0.501 µM]. Same read-out and setting: the value for `COc1ccccc1N=Cc1c(O)c2ccccc2oc1=O` was 12.8%; that for `CC(=O)Nc1ccc(S(=O)(=O)N2CCN(CCCOc3cc(C)ccc3C)CC2)cc1` was -3.97% [at 12.7 µM].

Turning to `CCOc1ccc(CNC(=O)C2CCN(c3nnc(-n4cccc4CNc4ccc(C)cc4)s3)CC2)cc1OC`, the “activity, negative = inhibition” value was -7.99%.

For `Fc1cccc(-n2ncc3c2ncn2nc(-c4ccccc4Cl)nc32)c1`, the “activity, negative = inhibition” value was 5.95%. Same read-out and setting: as for `Cc1cc(C)cc(OCC(=O)Nc2nc(-c3ccc(F)cc3)ns2)c1`, the figure is -6.17%. `Nc1nc(SCCOc2ccccc2)n[nH]1`: the activity, negative = inhibition was 1.72% [at 12.7 µM]. Regarding `COc1ccc(S(=O)(=O)N2CCC(C(=O)N3CCc4ccccc4C3)CC2)cc1OC`, the “activity, negative = inhibition” value was -13.7%. The same measure, in the same setting: the value for `Cc1ccc(C(=O)Nc2ccc(OCc3cc(=O)n4c5c(sc4n3)CCCC5)cc2)cc1` was 7.45%; that for `COc1ccccc1CCNC(=O)c1cccn1-c1nnc(N2CCCCC2)s1` was -7.53%. On the same count and under the same terms, as for `CCCN1CN=C(NS(=O)(=O)c2ccc(NC(C)=O)cc2)NC1`, the figure is 0.281%; as for `CCc1noc(C)c1C(=O)N1CCN(S(=O)(=O)c2cccc(C(F)(F)F)c2)CC1`, 9.9% [at 12.7 µM]; as for `CCOC(=O)C1CCN(S(=O)(=O)c2ccc3c(c2)N(C(C)=O)CCO3)CC1`, -0.322% [at 102 µM].

Turning to `CC1CCN(C(=O)C2CCN(S(=O)(=O)N3CCC4(CC3)OCCO4)CC2)CC1`, the activity, negative = inhibition was -9.21% [at 102 µM]. With `Cc1c(-c2nc(-c3ccc4c(c3)OCO4)no2)nnn1-c1ccc(Br)cc1F`, the “activity, negative = inhibition” value is 6.85%.

In the case of `COc1ccc(-n2nc(C(=O)NCC(=O)N3CCCCCC3)c3ccccc3c2=O)cc1Cl`, the activity, negative = inhibition was -1.41% [at 102 µM]. The same measure, in the same setting: as for `Cc1ccc(CNS(=O)(=O)c2ccc(-c3cc(C(F)(F)F)on3)s2)cc1`, the figure is -5.27%; as for `CN(CC(=O)Nc1ccc(Cl)cc1)CC(=O)Nc1cccc2ccccc12`, -44.6% [at 12.7 µM]; as for `CCOC(=O)c1cc2c(=O)n3ccccc3nc2n(CCCOC)c1=NC(=O)C(C)(C)Oc1ccc(Cl)cc1`, -2.89%. `COc1ccc(Cl)cc1NC(=O)CNc1ccccc1F`: the Potency was 79.4 µM (active). For `COc1ccc(F)cc1C(=O)COC(=O)c1n[nH]c(=O)c2ccccc12`, the “activity, negative = inhibition” value is 0.826%. Same read-out and setting: the value for `CC(C)N(C(=O)CN1CCN(S(=O)(=O)c2ccc(Br)s2)CC1)C(C)C` was 17.1% [at 2.33 µM].
